Hit rate of the full screen: of about 5,500 compounds, about 2,000 (36%) were called active. About 18% were inconclusive and are not listed. The list shows a part of the results. A number with no mark means an inactive call. Rule as the data show it: active = normalized growth mostly below about 0.91 (no sharp cut-off); inconclusive = no clear call, values can overlap the other calls; inactive = mostly above about 0.92.
Experiment: chemical genetic growth profiling, strain panel (AID 1159580);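 also: tested at 20 µM; growth read once vehicle control cultures reached saturation at 30 °C; 1 = growth at the plate median or of vehicle wells; lower values mean less growth of the strain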
Details: growth OD
[1] = S. cerevisiae deletion strains, locus YAL013W, strain DEP1, hits give low values
[2] = S. cerevisiae deletion strains, locus YBR229C, strain ROT2, hits give low values
[3] = S. cerevisiae deletion strains, locus YDL101C, strain DUN1, hits give low values
[4] = S. cerevisiae deletion strains, locus YDR150W, strain NUM1, hits give low values
[5] = S. cerevisiae deletion strains, locus YEL061C, strain CIN8, hits give low values
[6] = S. cerevisiae deletion strains, locus YGR078C, strain PAC10, hits give low values
[7] = S. cerevisiae deletion strains, locus YHR030C, strain SLT2, hits give low values
[8] = S. cerevisiae deletion strains, locus YHR087W, strain rtc3, hits give low values
[9] = S. cerevisiae deletion strains, locus YJL187C, strain SWE1, hits give low values
[10] = S. cerevisiae deletion strains, locus YJR043C, strain POL32, hits give low values
[11] = S. cerevisiae deletion strains, locus YJR075W, strain HOC1, hits give low values
[12] = S. cerevisiae deletion strains, locus YLR039C, strain RIC1, hits give low values
[13] = S. cerevisiae deletion strains, locus YLR058C, strain SHM2 (second series), hits give low values
[14] = S. cerevisiae deletion strains, locus YLR085C, strain ARP6, hits give low values
[15] = S. cerevisiae deletion strains, locus YLR262C, strain YPT6, hits give low values
[16] = S. cerevisiae deletion strains, locus YML094W, strain GIM5, hits give low values
[17] = S. cerevisiae deletion strains, locus YMR219W, strain ESC1, hits give low values
[18] = S. cerevisiae deletion strains, locus YMR263W, strain SAP30, hits give low values
[19] = S. cerevisiae deletion strains, locus YMR307W, strain GAS1, hits give low values
[20] = S. cerevisiae deletion strains, locus YNL153C, strain GIM3, hits give low values
[21] = S. cerevisiae deletion strains, locus YNL298W, strain CLA4 (second series), hits give low values
[22] = S. cerevisiae deletion strains, locus YNL322C, strain KRE1, hits give low values
[23] = S. cerevisiae deletion strains, locus YNR030W, strain Alg12, hits give low values
[24] = S. cerevisiae deletion strains, locus YPL055C, strain LGE1, hits give low values
[25] = S. cerevisiae deletion strains, locus YPL241C, strain CIN2, hits give low values
[26] = S. cerevisiae deletion strains, locus YPR135W, strain CTF4, hits give low values
[27] = S. cerevisiae deletion strains, locus YKL190W, strain CNB1, hits give low values

O=C(Nc1cc(C(F)(F)F)cc(C(F)(F)F)c1)C(c1ccccc1)C1CCCC1 (stereo not given)
normalized growth [1]: 1.02 | normalized growth [2]: 1.01 | normalized growth [3]: 1.02 | normalized growth [4]: 1.02 | normalized growth [5]: 0.969 | normalized growth [6]: 1.03 | normalized growth [7]: 1.06 | normalized growth [8]: 1 | normalized growth [9]: 1.02 | normalized growth [10]: 1.01 | normalized growth [11]: 1.03 | normalized growth [12]: 1.04 | normalized growth [13]: 1 | normalized growth [14]: 1.01 | normalized growth [15]: 0.998 | normalized growth [16]: 1.02 | normalized growth [17]: 1 | normalized growth [18]: 1.02 | normalized growth [19]: 1.04 | normalized growth [20]: 1.01 | normalized growth [21]: 1.03 | normalized growth [22]: 1.01 | normalized growth [23]: 1.01 | normalized growth [24]: 1.03 | normalized growth [25]: 1.03 | normalized growth [26]: 1.01 | normalized growth (S. cerevisiae strains, strain wild type, hits give low values): 1

CCc1cccc(C)c1NC(=O)CC(C)(C)CC(=O)O
normalized growth [1]: 0.988 | normalized growth [2]: 0.994 | normalized growth [3]: 1.02 | normalized growth [4]: 0.981 | normalized growth [5]: 0.992 | normalized growth [6]: 0.99 | normalized growth (S. cerevisiae deletion strains, locus YGR229C, strain SMI1, hits give low values): 0.992 | normalized growth [7]: 0.989 | normalized growth [8]: 1.01 | normalized growth [9]: 0.996 | normalized growth [10]: 0.995 | normalized growth [11]: 1.01 | normalized growth [27]: 0.987 | normalized growth [12]: 1.03 | normalized growth [13]: 0.996 | normalized growth [14]: 0.966 | normalized growth [15]: 1.02 | normalized growth [16]: 1.06 | normalized growth [17]: 0.996 | normalized growth [18]: 0.967 | normalized growth [19]: 0.983 | normalized growth [20]: 1.01 | normalized growth [21]: 1.01 | normalized growth [22]: 0.992 | normalized growth [23]: 1 | normalized growth [24]: 1.02 | normalized growth [25]: 1.01 | normalized growth [26]: 1.06

O=C(Nc1cc(C(F)(F)F)cc(C(F)(F)F)c1)C(Cl)(Cl)Cl
normalized growth (S. cerevisiae deletion strains, locus YAR019C, strain CDC15, hits give low values): 0.964 | normalized growth (S. cerevisiae deletion strains, locus YBL105C, strain PKC1, hits give low values): 0.958 | normalized growth (S. cerevisiae deletion strains, locus YBR135W, strain CKS1, hits give low values): 0.962 | normalized growth (S. cerevisiae deletion strains, locus YBR136W, strain MEC1, hits give low values): 0.965 | normalized growth (S. cerevisiae deletion strains, locus YBR160W, strain CDC28, hits give low values): 0.969 | normalized growth (S. cerevisiae deletion strains, locus YDL017W, strain CDC7, hits give low values): 0.959 | normalized growth (S. cerevisiae deletion strains, locus YDL028C, strain MPS1, hits give low values): 0.966 | normalized growth [3]: 0.97 | normalized growth (S. cerevisiae deletion strains, locus YDL108W, strain KIN28, hits give low values): 0.957 | normalized growth (S. cerevisiae deletion strains, locus YDL132W, strain cdc53, hits give low values): 0.955 | normalized growth (S. cerevisiae deletion strains, locus YDL214C, strain PRR2, hits give low values): 0.919 | normalized growth (S. cerevisiae deletion strains, locus YDR052C, strain DBF4, hits give low values): 0.964 | normalized growth (S. cerevisiae deletion strains, locus YDR054C, strain cdc34, hits give low values): 0.948 | normalized growth (S. cerevisiae deletion strains, locus YDR226W, strain ADK1, hits give low values): 0.959 | normalized growth (S. cerevisiae deletion strains, locus YDR477W, strain SNF1, hits give low values): 0.921 | normalized growth (S. cerevisiae deletion strains, locus YER123W, strain YCK3, hits give low values): 0.878 | normalized growth (S. cerevisiae deletion strains, locus YER133W, strain GLC7, hits give low values): 0.918 | normalized growth (S. cerevisiae deletion strains, locus YFL009W, strain cdc4, hits give low values): 0.951 | normalized growth (S. cerevisiae deletion strains, locus YFL029C, strain CAK1, hits give low values): 0.962 | normalized growth (S. cerevisiae deletion strains, locus YFR003C, strain YPI1, hits give low values): 0.955 | normalized growth (S. cerevisiae deletion strains, locus YFR019W, strain FAB1, hits give low values): 0.957 | normalized growth (S. cerevisiae deletion strains, locus YFR028C, strain CDC14, hits give low values): 0.962 | normalized growth (S. cerevisiae deletion strains, locus YGR040W, strain KSS1, hits give low values): 0.929 | normalized growth (S. cerevisiae deletion strains, locus YGR052W, strain FMP48, hits give low values): 0.911 | normalized growth (S. cerevisiae deletion strains, locus YGR092W, strain DBF2, hits give low values): 0.879 | normalized growth [7]: 0.829 (active) | normalized growth (S. cerevisiae deletion strains, locus YHR079C, strain IRE1, hits give low values): 0.843 | normalized growth (S. cerevisiae deletion strains, locus YHR082C, strain KSP1, hits give low values): 0.932 | normalized growth (S. cerevisiae deletion strains, locus YHR205W, strain SCH9, hits give low values): 0.815 | normalized growth (S. cerevisiae deletion strains, locus YIL147C, strain SLN1, hits give low values): 0.96 | normalized growth (S. cerevisiae deletion strains, locus YJL095W, strain BCK1, hits give low values): 0.828 | normalized growth (S. cerevisiae deletion strains, locus YJL128C, strain PBS2, hits give low values): 0.883 | normalized growth (S. cerevisiae deletion strains, locus YJL157C, strain FAR1, hits give low values): 0.932 | normalized growth (S. cerevisiae deletion strains, locus YJR016C, strain ILV3, hits give low values): 0.956 | normalized growth (S. cerevisiae deletion strains, locus YJR066W, strain TOR1 (second series), hits give low values): 0.947 | normalized growth (S. cerevisiae deletion strains, locus YJR066W, strain TOR1, hits give low values): 0.955 | normalized growth (S. cerevisiae deletion strains, locus YKL048C, strain ELM1, hits give low values): 0.931 | normalized growth (S. cerevisiae deletion strains, locus YKL067W, strain YNK1, hits give low values): 0.932 | normalized growth (S. cerevisiae deletion strains, locus YKL101W, strain HSL1, hits give low values): 0.918 | normalized growth (S. cerevisiae deletion strains, locus YKL193C, strain SDS22, hits give low values): 0.95 | normalized growth (S. cerevisiae deletion strains, locus YKL203C, strain TOR2, hits give low values): 0.969 | normalized growth (S. cerevisiae deletion strains, locus YLR113W, strain HOG1, hits give low values): 0.853 (active) | normalized growth (S. cerevisiae deletion strains, locus YLR133W, strain CKI1, hits give low values): 0.934 | normalized growth (S. cerevisiae deletion strains, locus YLR403W, strain SFP1, hits give low values): 0.916 | normalized growth (S. cerevisiae deletion strains, locus YML070W, strain DAK1, hits give low values): 0.891 | normalized growth (S. cerevisiae deletion strains, locus YMR001C, strain CDC5, hits give low values): 0.963 | normalized growth (S. cerevisiae deletion strains, locus YMR205C, strain PFK2 (second series), hits give low values): 0.926 | normalized growth (S. cerevisiae deletion strains, locus YMR277W, strain FCP1, hits give low values): 0.956 | normalized growth (S. cerevisiae deletion strains, locus YNL006W, strain LST8, hits give low values): 0.974 | normalized growth (S. cerevisiae deletion strains, locus YNL020C, strain ARK1, hits give low values): 0.92 | normalized growth (S. cerevisiae deletion strains, locus YNL161W, strain CBK1, hits give low values): 0.957 | normalized growth (S. cerevisiae deletion strains, locus YNL183C, strain NPR1, hits give low values): 0.913 | normalized growth (S. cerevisiae deletion strains, locus YNL207W, strain RIO2, hits give low values): 0.955 | normalized growth (S. cerevisiae deletion strains, locus YNL222W, strain SSU72, hits give low values): 0.967 | normalized growth (S. cerevisiae deletion strains, locus YNL307C, strain MCK1 (second series), hits give low values): 0.869 | normalized growth (S. cerevisiae deletion strains, locus YOL078W, strain AVO1, hits give low values): 0.961 | normalized growth (S. cerevisiae deletion strains, locus YOL136C, strain PFK27, hits give low values): 0.89 | normalized growth (S. cerevisiae deletion strains, locus YOR061W, strain CKA2, hits give low values): 0.96 | normalized growth (S. cerevisiae deletion strains, locus YOR119C, strain RIO1, hits give low values): 1 | normalized growth (S. cerevisiae deletion strains, locus YOR231W, strain MKK1, hits give low values): 0.896 | normalized growth (S. cerevisiae deletion strains, locus YOR329C, strain SCD5, hits give low values): 0.959 | normalized growth (S. cerevisiae deletion strains, locus YPL031C, strain PHO85, hits give low values): 0.904 | normalized growth (S. cerevisiae deletion strains, locus YPL153C, strain RAD53, hits give low values): 0.889 | normalized growth (S. cerevisiae deletion strains, locus YPL204W, strain HRR25, hits give low values): 0.879 | normalized growth (S. cerevisiae deletion strains, locus YPL209C, strain IPL1, hits give low values): 0.964 | normalized growth (S. cerevisiae deletion strains, locus YPL256C, strain CLN2, hits give low values): 0.77 (active) | normalized growth (S. cerevisiae deletion strains, locus YPR025C, strain CCL1, hits give low values): 0.969 | normalized growth (S. cerevisiae deletion strains, locus YPR106W, strain ISR1, hits give low values): 0.958 | normalized growth (S. cerevisiae deletion strains, locus YPR111W, strain DBF20, hits give low values): 0.941 | normalized growth (S. cerevisiae deletion strains, strain NNK1, hits give low values): 0.96 | normalized growth (S. cerevisiae deletion strains, strain TSCII, hits give low values): 0.957

CCN1CN=C(SCc2ccc(Br)cc2)NC1
normalized growth [1]: 1.01 | normalized growth [2]: 1.01 | normalized growth (S. cerevisiae deletion strains, locus YCL061C, strain MRC1, hits give low values): 1.02 | normalized growth [3]: 0.998 | normalized growth (S. cerevisiae deletion strains, locus YDL134C, strain PPH21, hits give low values): 1.01 | normalized growth [4]: 0.995 | normalized growth [5]: 1.01 | normalized growth [6]: 0.998 | normalized growth [7]: 0.902 | normalized growth [8]: 0.999 | normalized growth [9]: 1.01 | normalized growth [10]: 0.988 | normalized growth [11]: 0.98 | normalized growth [27]: 1.02 | normalized growth [12]: 0.982 | normalized growth [13]: 1.02 | normalized growth [14]: 1.02 | normalized growth [15]: 0.953 | normalized growth [16]: 0.996 | normalized growth [17]: 0.999 | normalized growth [18]: 1.01 | normalized growth [19]: 1.17 | normalized growth [20]: 0.986 | normalized growth [21]: 0.984 | normalized growth [22]: 1.01 | normalized growth [23]: 0.999 | normalized growth [24]: 1.06 | normalized growth [25]: 0.995 | normalized growth [26]: 0.98

Source: PubChem BioAssay AID1159580 (chemical genetic matrix, 2015)
